Assay results: PubChem BioAssay AID686921 (National Center for Advancing Translational Sciences (NCATS), 2013)
Values without a mark were called inactive. Calls of active or inactive are those of the source. Calls come from the whole dose curve; as a rule, active = well fitted curve in the direction sought with a large enough effect; inconclusive = small, poorly fitted or top-dose-only effect, or another doubt; inactive = no such curve, though single readings can be large or run the other way.

Test: qHTS screen for inhibitors of ELG1-dependent DNA repair in human embryonic kidney (HEK293T) cells expressing luciferase-tagged ELG1: 5FU Viability Assay for probe SAR
Settings: HEK293T ELG1-luc, CellTiter-Glo viability, 16 h; series mostly up to 46.1 µM; activity change, negative = inhibition: at the top concentration
Description: Cancer cells divide rapidly compared to normal cells in the body. During cell division, cancer cells need to duplicate their genome by DNA replication. The failure of genome duplication leads to cancer cells' death. Therefore, inhibitors of DNA replication could specifically kill cancer cells. Based on this concept, many chemotherapeutic agents were developed and have been used to treat cancer patients. However, there are a limited number of agents available in the clinical setting, and some of those that do exist have low efficacy and severe side effects. Therefore, if we can find the compounds that effectively block DNA replication either by directly damaging DNA or by inhibiting other cellular mechanisms, the options for cancer treatment will be broadened. With this in mind, we developed a quantitative high-throughput ELG1-luciferase reporter gene assay. Small molecules that specifically block ELG1 function in response to DNA damage can be identified by monitoring the suppression of luciferase activity. Since ELG1 defines a pathway for repairing DNA damage, agents blocking ELG1 function can be used to sensitize cancer cells to chemotherapeutic agents whose mechanism of action involves the induction of DNA damage. Cytotoxicity of the active compounds in the ELG1 qHTS assay (AID 493107) was assessed using the CellTiter-Glo Luminescent Cell Viability Assay kit (Promega, USA). CellTiter-Glo measures the intracellular ATP present in metabolically active cells using Ultra-Glo as the luciferase to detect ATP levels. In brief, the luciferase in the buffer catalyzes the oxidation of luciferin to oxyluciferin and light which is dependent on ATP. […] DMSO and wells with media alone were used as positive and negative controls, respectively. Inactivity to this assay is the desirable outcome. NIH Molecular Libraries Probe Production Network [MLPCN] NIH Chemical Genomics Center [NCGC] MLPCN Grant: R03 MH092164 Assay Provider: Kyungjae Myung, NHGRI, NIH
ELG1-luc HEK293T cells will be seeded in 1536-well plates at a density of 2,000 cells/well. Approximately 5 hours after plating, compounds will be added to the plate by pin tool transfer and 5-fluorouridine will be added by FRD dispenser (final concentration of 5-fluorouridine =10 µM). 16 hours following the addition of the compounds, cell viability will be measured using CellTiter Glo.

Compound | activity change, negative = inhibition [%] | outcome
O=c1cc(-c2nc(Nc3ccc(F)c(F)c3)c3ccccc3n2)cc[nH]1 | 31.2 | –
Fc1cc(Nc2nc(-c3ccncc3)nc3ccccc23)ccc1-n1cncn1 | – | inactive
COc1nccc(-c2nc(Nc3ccc(F)c(F)c3)c3ccccc3n2)c1Cl | 29.1 | –
Fc1cc(Nc2nc(-c3ccncc3)nc3ccccc23)ccc1-c1cn[nH]c1 | 30.4 | –
N#Cc1cnccc1-c1nc(Nc2ccc(F)c(F)c2)c2ccccc2n1 | 50.8 | –
Fc1ccc(-c2ccc(Nc3nc(-c4ccncc4)nc4ccccc34)cc2F)cc1 | -6.05 | –
COc1cc(Nc2nc(-c3ccncc3)nc3ccccc23)ccc1Cl | 2.26 | –
Fc1ccc(-c2nc(-c3ccncc3)nc3ccccc23)cc1F | -9.33 | –
COc1cc(Nc2nc(-c3ccncc3)nc3ccccc23)ccc1N1CCN(C)CC1 | 4.29 | –
Fc1ccc(Nc2nc(-c3ccncc3Cl)nc3ccccc23)cc1F | 35.1 | –
Fc1cc(Nc2nc(-c3ccncc3)nc3ccccc23)ccc1-c1cncnc1 | 13.4 | –
CN1CCN(c2ccc(Nc3nc(-c4ccncc4)nc4ccccc34)cc2F)CC1 | 11.4 | –
CCOC(=O)c1ccc2c(c1)c(C(C)=O)c(C)n2-c1ccc(OC)cc1 | -4.76 | –
Fc1cc(Nc2nc(-c3ccncc3)nc3ccccc23)ccc1-c1cc(F)c(F)c(F)c1 | 9.22 | –
Nc1cc(-c2nc(Nc3ccc(F)c(F)c3)c3ccccc3n2)ccn1 | 50.6 | –
COc1cc(-c2nc(Nc3ccc(F)c(F)c3)c3ccccc3n2)cc(OC)n1 | 18.8 | –
COc1cc(-c2nc(Nc3ccc(F)c(F)c3)c3ccccc3n2)c(F)cn1 | -19.9 | –
Fc1cc(Nc2nc(-c3ccncc3)nc3ccccc23)ccc1OCC(F)(F)F | 20.7 | –
Oc1ccc(Nc2nc(-c3ccncc3)nc3ccccc23)cc1F | 21.5 | –
Fc1ccc(Nc2nc(-c3ccnc(C(F)(F)F)c3)nc3ccccc23)cc1F | 11.1 | –

Compound | activity change, negative = inhibition [%] | outcome
Fc1cc(Nc2nc(-c3ccncc3)nc3ccccc23)ccc1-c1ccnc(C(F)(F)F)c1 | -8.22 | –
COc1ccc(-c2nc(Nc3ccc(F)c(F)c3)c3ccccc3n2)cc1 | -12.5 | –
Fc1ccc(Nc2cc(-c3ccccc3)nc(-c3ccncc3)n2)cc1F | 35.2 | –
Fc1cc(-c2nc(Nc3ccc(F)c(F)c3)c3ccccc3n2)ccn1 | 22.8 | –
COc1ccc(-n2c(C)c(C(C)=O)c3ccccc32)cc1 | – | inactive
COc1nccc(-c2nc(Nc3ccc(F)c(F)c3)c3ccccc3n2)c1OC | 6.79 | –
Fc1cc(Nc2nc(-c3ccncc3)nc3ccccc23)ccc1N1CCCCC1 | -92.1 | –
c1ccc2c(Nc3ccn[nH]3)nc(-c3ccncc3)nc2c1 | -25.2 | –
Fc1cc(Nc2nc(-c3ccncc3)nc3ccccc23)ccc1C(F)(F)F | 4.15 | –
Fc1ccc(Nc2nc(-c3ccncc3F)nc3ccccc23)cc1F | 29.9 | –
COc1cc(-c2nc(Nc3ccc(F)c(F)c3)c3ccccc3n2)ccn1 | 36 | –
Fc1cc(Nc2nc(-c3ccncc3)nc3ccccc23)ccc1OC(F)(F)F | 26.8 | –
Fc1cc(Nc2nc(-c3ccncc3)nc3ccccc23)ccc1-c1cccnc1 | -10.6 | –
COc1cc(Nc2nc(-c3ccncc3)nc3ccccc23)ccc1NS(C)(=O)=O | 27.9 | –
Fc1ccc(-c2ccc(Nc3nc(-c4ccncc4)nc4ccccc34)cc2F)c(Cl)c1 | -26.9 | –
Fc1cc(Nc2nc(-c3ccncc3)nc3ccccc23)ccc1-c1ccncc1 | 37.6 | –
COc1ccc(-c2ccc(Nc3nc(-c4ccncc4)nc4ccccc34)cc2F)cc1F | 4.42 | –
Cc1noc(C)c1-c1ccc(Nc2nc(-c3ccncc3)nc3ccccc23)cc1F | -90.5 | –
Fc1cc(Nc2nc(-c3ccncc3)nc3ccccc23)ccc1-c1cccc(C(F)(F)F)c1 | -24.6 | –
Fc1cc(Nc2nc(-c3ccncc3)nc3ccccc23)ccc1N1CCNCC1 | -13.6 | –
